According to ChEMBL document CHEMBL4513216, “Probing the Open Global Health Chemical Diversity Library for Multistage-Active Starting Points for Next-Generation Antimalarials” (ACS Infect Dis, 2020):
The whole screen tested about 69,000 compounds, of which about 8,600 (12%) showed an effect of 50% or more. Many of the other results were omitted from the sample, so strong results are more common in it than they were.

system: Plasmodium berghei; experiment: Screen against P. berghei liver stage (PbLuc), transformed with Luciferase, at 10uM; assay type: functional, HepG2; conditions: tested at 10 uM

| Compound | INHIBITION [%] |
| --- | --- |
| Cc1ncc(CNC2CC(=O)N(CCc3cccc(Cl)c3)C2)n1C (stereo not drawn) | 60.5 |
| CC(C)n1cnnc1C1CCCN(S(=O)(=O)CCCF)C1 (stereo not drawn) | 39.7 |
| CCc1nncn1CCNC(=O)N1CCN(Cc2ccccc2)CC1 | 35.3 |
| NC(=O)C(c1ccc(F)cc1)N1CCN(CCO)CC1 (stereo not drawn) | 56.9 |
| Cc1nn(C)cc1-c1ccnc(N(C)Cc2cnn(C)c2)n1 | 74.5 |
| Cn1cc(CN2C[C@@H]3CCCO[C@@H]3[C@H](N3CCCC3=O)C2)cn1 | -3.51 |
| O=C(O)[C@]12CCCN(Cc3cccs3)C[C@H]1CN(c1ncccn1)C2 | -7.24 |
| Cc1cc(C2CCCN(Cc3nnc(Cc4ccccc4)o3)C2)n[nH]1 (stereo not drawn) | 17 |
| O=C([C@H]1CCCO1)N1CCN(Cc2cccnc2)c2ncccc2C1 | 15.4 |
| CCN1CCC(N2CCC(c3nc(C)cc(C)n3)C2)CC1 (stereo not drawn) | 23.9 |
| Cc1noc(C2CCN(Cn3cc(Cl)cn3)CC2)n1 | 37.9 |
| CCCC(C)CS(=O)(=O)NCc1cccnc1OC (stereo not drawn) | 1.94 |
| N#Cc1cc(C#N)c(SCC(=O)Nc2ccc(F)cc2)nc1N | 35.1 |
| CSc1ccccc1C(=O)N1C[C@@H]2CC[C@H]1CN(C(=O)C1CCC1)C2 | 9.41 |
| CCn1c(C2CCCNC2)nn(CCn2cncn2)c1=O (stereo not drawn) | -7.13 |
| Cn1cnc(S(=O)(=O)N2CC3(CCN(CC4CC4)C3)C2)c1 | 67.5 |
| CC[C@H](C)[C@@H](CO)NC(C)Cc1ccc(Cl)cc1 (stereo partly drawn) | 71.2 |
| C=c1ccoc1=C1NN=C(CNCCn2cc(C)cn2)O1 | -25.9 |
| O=C1N(C2CCOCC2)CCCC12CCN(c1ncccc1Cl)C2 (stereo not drawn) | 12 |
| Cc1ncsc1C(=O)NCCNC(=O)Cc1cccc(F)c1 | -89.6 |
| CC(NCCCC#N)c1ccc(S(C)(=O)=O)c(F)c1 (stereo not drawn) | 19.1 |
| Cc1cnn(CCNCc2ccc(OCc3ccccn3)cc2)c1 | 34.6 |
| c1ccc(OCc2nc(CNCCn3cccn3)cs2)cc1 | 1.95 |
| COc1cc(CNCc2ccnc(N3CCOCC3)c2)cc(Cl)c1OC | 40.3 |
| N#Cc1ccc(N2CCC(OC3CCOCC3)CC2)cc1Cl | 57 |
| CCCn1cnc(NC(=O)NCC2CCS(=O)(=O)C2)n1 (stereo not drawn) | 42.6 |
| CC[C@H](C)[C@@H](CO)NC(C)Cc1ccc(C)cc1 (stereo partly drawn) | 41.7 |

| Compound | INHIBITION [%] |
| --- | --- |
| CC(NC(=O)NCCOc1ccc(F)c(F)c1)c1nncn1C (stereo not drawn) | 0.0932 |
| COc1cccc(OC)c1OCCn1c(C)c(C)oc1=O | 22.5 |
| Cc1ncncc1C(=O)NCCn1nc2ccccn2c1=O | 12.915 |
| C1CN(CC2CCOCC2)Cc2c(COCC3CC3)nnn2C1 | 8.03 |
| O=C(NC1CCCCC1)N1CCC(n2cc3[nH]cccc-3c2=O)CC1 | 36.5 |
| COC[C@]1(O)CCN(c2cc(OC)ncn2)CC1(C)C | -31.7 |
| COc1ccc(Cc2nnc(NC(=O)C3CC34CCC4)s2)cc1OC (stereo not drawn) | 17.75 |
| Cn1cc(N2CCN(c3ccc(C#N)c(Cl)c3)CC2=O)cn1 | -11.6 |
| Cc1cnc(N2CCCC3(CCOCC3)C2)nc1 | -22.1 |
| O=C(c1cn(-c2cccc(Cl)c2F)nn1)N1CCCSCC1 | -134 |
| CC(Sc1nncn1C)C(=O)NCCCOc1ccc(F)cc1 (stereo not drawn) | 51.7 |
| c1ccc(OCCCNCCn2cccn2)cc1 | 38.7 |
| Cc1nc(NCC23CCCN2CCC3)cc(C2CCCNC2)n1 (stereo not drawn) | -71.1 |
| CC(Cn1cccn1)n1cnc2cccc(F)c2c1=O (stereo not drawn) | 30 |
| CCCn1cc(CNCC(c2ccc(C)s2)N2CCOCC2)cn1 (stereo not drawn) | 63.7 |
| Cc1ncsc1C(=O)N(C)Cc1ccsc1 | -23.955 |
| NC(=O)C1CN(c2ccc3c(Cl)ccnc3c2F)CCO1 (stereo not drawn) | -22.4 |
| Cc1ccc(OCCNC(=O)C(C)n2cncn2)cc1 (stereo not drawn) | 8.47 |
| Cc1cnn(CCNCc2ccc(OCc3csc(C)n3)cc2)c1 | -37.9 |
| O=C(c1cnc2ccc(F)cc2c1NCc1ccco1)N1CCCC1 | 37.2 |
| COCCN1CCC(NCc2cccnc2)C1 (stereo not drawn) | -27.3 |
| Cc1cnn(CCNCc2ccc(OCc3cscn3)cc2)c1 | 85.1 |
| C=C(C)COc1ccccc1CNCCc1cc(O)nc(C)n1 | 7.65 |
| CS(=O)(=O)NC(=O)c1ccn(-c2cccc(Br)c2)n1 | 16.3 |
| COCC1CN(c2ccc(Cl)cc2C#N)CCO1 (stereo not drawn) | 53.4 |
| CN(Cc1nc(C2CC2)no1)C(=O)C1COc2ccccc2C1 (stereo not drawn) | -9.08 |
